For 20 compounds, growth results are on record in PubChem BioAssay (NCI).

Holding throughout (experiment): NCI-60 one-dose screen, 48 h (100 = growth as untreated, 0 = no growth, -100 = all killed)
Test [1] concerns SR leukemia. Particulars: 10 µM unless noted.
Test [2] concerns RPMI-8226 leukemia. The note with it: 10 µM.
Test [3] relates to OVCAR-8 ovarian. The note with it: 10 µM unless noted.
Test [4] concerns OVCAR-5 ovarian. The note with it: 10 µM unless noted.
Test [5] relates to OVCAR-4 ovarian. The note with it: 10 µM unless noted.
In test [6] the test system is IGROV1 ovarian. The note with it: 10 µM unless noted.
Test [7] has as its system OVCAR-3 ovarian. The note with it: 10 µM unless noted.
For test [8], the system named is HS 578T breast. Particulars: 10 µM unless noted.
In test [9] the test system is NCI/ADR-RES ovarian. The note with it: 10 µM unless noted.
Test [10] relates to SK-OV-3 ovarian. The note with it: 10 µM.

The structures appear in SMILES notation. The panel holds about 83,000 compounds, 20% with a hit somewhere; the sample as a whole holds those more often.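 The endpoint reported here, percent growth, reads 100 for growth as untreated, 0 for no net growth and -100 for all cells dead.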 Unmarked numbers belong to inactive results. Calls of active or inactive are those of the source. How the source made its calls: active means growth percent below 10; inactive means the rest.

For the compound `COc1ccc(/C=C/C(=O)N2CCC(O)CC2)cc1OC1CCCC1`, the growth in test [1] is 108%; in test [2], 107%; in [3] it was 96.5%; in test [4] it was 104%; in [5], 101%; in test [6] it was 104%. The growth is 111% in test [7], 96.1% in test [8] and 106% in test [9].
Turning to `CCCCCCCC/C=C\CCCCCCCCOc1cccc(CC(=O)NCC[N+](C)(C)C)c1`, the growth is 59% in [1]; 61.9% in [2]; 85.9% in [3]; 51.8% in [4]; 88.6% in test [5]; 3.34% (active) in test [6]. Also, the growth was 99.4% in test [7] and 78.4% in test [8].
As to `Cc1ccc(NS(=O)(=O)c2ccc(-c3cnc(C4CC4)o3)cc2)cc1`, the growth is 33.8% in test [1]; 37.6% in test [2]; 49.3% in [3]; 48.8% in test [4]; 59% in [5]; 39.8% in test [6]. Moreover, the growth in test [7] was -2% (active); in test [8] it was -2.93% (active); in test [9] it was 8.09% (active).
For `OB(O)c1ccccc1`, the growth in test [1] was 88%; in test [2], 102%; in test [3] it was 105%; in test [4], 108%; in test [5], 115%; in [6], 114%. The growth in test [7] is 114%; in test [8] it was 102%; in test [9], 104%.
`COc1ccc(-c2nc(Nc3ccc(F)cc3)nc(Nc3ccc4c(c3)nc(C)n4Cc3ccccc3)n2)cc1`: the growth is -20.4% (active) in test [1]; -17.7% (active) in test [2]; 17.9% in test [3]; 88.1% in test [4]; 42.6% in test [5]; 76.8% in test [10]. Further, the growth was 36.4% in test [6], 54.5% in test [8] and 26.6% in test [9].
For `Cc1nc2cc(Nc3nc(NCCN)nc(Nc4ccc(F)cc4)n3)ccc2n1Cc1ccccc1`, the growth is -26.5% (active) in test [1]; -45% (active) in test [2]; 89.1% in test [3]; 106% in [4]; 77% in test [5]; 95.5% in test [10]. Also, the growth in test [6] was 81.4%; in [8], 102%; in test [9] it was 103%.
Consider `O=C1/C(=C/c2ccccc2F)CNC/C1=C\c1ccccc1F`, for which the growth in test [1] was -2.72% (active); in test [2], -27.8% (active); in test [3], 2.92% (active); in test [4], -41.3% (active); in test [5] it was 6.6% (active); in test [10] it was -45.1% (active). Besides, the growth is -6.61% (active) in test [6], 24.5% in test [8] and 10.9% in test [9].
Take `Cc1nc(-c2ccccc2)cc2c(O)c(C(=O)N/N=C/Cc3ccccc3)[nH]c(=O)c12`: the growth is 46.1% in test [1]; 103% in test [2]; 103% in test [3]; 101% in [4]; 110% in test [5]; 108% in test [10]. Also, the growth was 113% in [6], 112% in test [8] and 109% in test [9].
Consider `COc1cccc2c(=O)c3c(sc12)c(NCCN(C)C)nc1ccccc13`, for which the growth in test [1] was -21.2% (active); in test [2], -20.1% (active); in test [3], 25.2%; in test [4], 40.8%; in test [5], -14.4% (active); in test [6], 21%. The growth in [7] is 24.9%; in test [8] it was 13.6%; in [9], 29.4%.
Turning to `CCN1CCN(C(=S)SCC(=O)Nc2nc3ccc(OC)cc3s2)CC1`, the growth was 88.3% in test [1]; 98% in test [2]; 103% in test [3]; 98.8% in test [4]; 93.3% in test [5]; 112% in test [10]. Also, the growth in test [8] was 106%.
`COC(=O)c1cc(-c2ccc(C)cc2)n(C(=O)CSc2nc3sc(C(N)=O)c(C)c3c(=O)n2Cc2ccccc2)n1`: the growth in [1] is 86.9%; in test [2], 94.4%; in [3], 104%; in [4] it was 110%; in [5] it was 100%; in [10] it was 96.8%. Also, the values for the growth in test [7] and in test [8] were 106% and 107%, respectively.
As to `COc1ccc(/C=N/OCC(O)CN2CCC(O)CC2)cc1OC1CCCC1` (configuration not stated), the growth is 112% in [1]; 110% in [2]; 109% in test [3]; 101% in test [4]; 100% in [5]; 107% in [6]. Further, the growth in test [7] is 114%; in [8], 108%.
On to `Cc1nn2c(-c3nc4ccc(Cl)cc4[nH]3)c(-c3ccc(F)cc3)nc2s1`, for which the growth in test [1] is 72%; in test [2], 77.6%; in [3], 87.7%; in test [4] it was 98.5%; in test [5], 115%; in test [10] it was 107%. Besides, the figures for the growth in test [7] and in [9] were 110% and 96.4%, respectively.
As for `COc1cc(-c2nc3ccccc3o2)cc(CN2CCN(c3ccccc3)CC2)c1O`, the growth in test [1] was 45.1%; in test [2] it was 53.2%; in test [3], 78.3%; in test [4], 117%; in [5], 84.6%; in test [10], 116%. For the same compound, the growth was 86.8% in [6], 110% in test [8] and 69.4% in test [9].
On to `COC(=O)CCC(=O)c1ccccc1`, for which the growth in [1] is 90.9%; in [2] it was 98.6%; in test [3] it was 102%; in test [4] it was 98.4%; in test [5], 112%; in test [10] it was 119%. Also, the figures for the growth in test [7] and in test [8] were 111% and 123%, respectively.
For `O=c1nc(NO)[nH]c(=O)n1Cc1ccc(F)cc1`, the growth in test [1] was 103%; in [2] it was 105%; in test [3] it was 109%; in test [4], 104%; in test [5], 91.5%; in test [10] it was 105%. In addition, the growth in test [6] was 97.3%; in test [8], 112%; in test [9], 107%.
On to `Oc1ccc2ccccc2c1C1NN=C(c2ccccc2)S1` (configuration not stated), for which the growth in test [1] is 2.39% (active); in test [2] it was 19.6%; in [3] it was 15.6%; in [4], 43.2%; in test [5] it was 22.3%; in [10] it was 15.4%. Further, the figures for the growth in test [7], in test [8] and in test [9] were 35.1%, 57.7% and 19.5%, respectively.
As to `COc1cc(C(=O)N(C(C)C)C2CCCCC2)cc(OC)c1OC`, the growth is 99.5% in test [1]; 88.5% in test [2]; 90.3% in test [3]; 109% in test [4]; 107% in [5]; 91.3% in [10]. In addition, the growth in test [6] is 105%; in test [8], 102%; in test [9], 96.1%.
Turning to `O=[N+]([O-])c1ccc(C=C2C(Cl)=C(Cl)C(Cl)=C2Cl)cc1`, the growth in test [1] was -1.36% (active); in test [2] it was 11.4%; in test [3], 22.4%; in test [4], 112%; in test [5] it was 54.5%; in test [10] it was 115%. Also, the growth in test [7] was -17% (active); in test [8], -13.4% (active).
Regarding `Cc1ccccc1-c1cc(-c2ccc(Br)s2)[nH]c(=O)c1C#N`, the growth in [1] is 100%; in [2], 102%; in test [3], 105%; in [4], 104%; in test [5] it was 108%; in test [6], 96.5%. Also, the growth is 113% in test [7], 96% in test [8] and 98.5% in test [9].
